Measured potencies and affinities stand elsewhere.
tested on: Klebsiella pneumoniae; details: Concentration 20 uM; ASSAY_TEST Inhibition of Bacterial Growth; detection method Absorption (OD600); MEDIA CAMHB; plate type 384well; NBS; CORNING #3640; time 18 hr

In order of falling Inhibition:
1. Clc1[nH]cnc2nccc1-2  29.26%
2. CC(C)Cc1nnc(N)s1  28.97%
3. CCOC(=O)c1c(N)ssc1=S  23.27%
4. ClCC(CNCc1ccccc1)c1ccccc1 (stereo not drawn)  19.58%
5. Nc1ccc(S(=O)(=O)NCC2CCCCO2)cc1 (stereo not drawn)  16.22%
6. COC(=O)C1CC(O)C(O)C(O)C1 (stereo not drawn)  15.79%
7. Cn1c(=O)c2c(nc(Cc3ccccc3)n2C)n(C)c1=O  15.33%
8. CC1=Nc2ccccc2/C1=C\c1c(C)[nH]c2ccccc12  14.94%
9. O=C(NC1CCCCC1)c1cc2ccccc2cc1O  14.67%
10. CC(C)=C(c1ccc(Cl)cc1)c1c(N)ncnc1N  14.5%
11. CSc1ccc(NC(=O)Nc2cc(C)ccn2)cc1  13.34%
12. O=C(N(c1ccccc1)c1ccccc1)N(c1ccccc1)c1ccccc1  13.27%
13. N#Cc1n[nH]c2nc[nH]c(=O)c12  13.07%
14. O=C(Nc1cccc([N+](=O)[O-])c1)c1ccc2ccccc2c1O  12.38%
15. CC(C)(C)CC(C)(C)n1nnnc1N  12.31%
16. CC1CC(C)(C)NC2(CCCC2)N1 (stereo not drawn)  11.32%
17. Nc1ncnc2c1ncn2C1C=C(CO)C(O)C1O (stereo not drawn)  9.87%
18. CCOP(=O)(OCC)/C(C#N)=C/c1ccc([N+](=O)[O-])cc1  9.62%
19. CCn1c2ccccc2c2c3ncc4cccn4c3ccc21  9.08%
20. N#C/C(=C\c1ccc[nH]1)C(=O)c1ccccc1  8.89%
21. c1ccc(-c2ccc3c(c2)NCCN3)cc1  8.37%
22. Cc1cc2c(c(C#N)c1C)NC=NC2C (stereo not drawn)  8.12%
23. Nc1ccc(Br)cc1Br  7.43%
24. CCCCSc1nc(O)cc(C(=O)O)n1  7.02%
25. O=C1c2ccccc2C(=O)C1c1ccccn1  6.77%
26. Cc1nn(-c2ccccc2)nc1C(=O)Nc1ccc2[nH]ncc2c1  6.45%
27. CC1(C)OC2C(CO)OC(n3cnc4c(S)ncnc43)C2O1 (stereo not drawn)  6.21%
28. Nc1nc(N)c(/N=N/c2ccc(C(=O)O)cc2)c(N)n1  6.15%
29. Cc1cc(O)c2c(C)ccc(C)c2n1  5.25%
30. COc1cc(S(N)(=O)=O)c(OC)cc1N  5.18%
31. c1ccc(-c2nnc(-c3ccccn3)s2)nc1  4.63%
32. Nc1ccc2c(c1)Cc1cc(Cl)c(Cl)cc1-2  4.46%
33. CCCOc1ccc(-c2nc(-c3ccc(N)cc3)cs2)cc1  4.45%
34. Cc1nnc2nc(-c3ccccc3)nc(-c3ccccc3)n12  4.14%
35. CCOC(=O)/C(C#N)=C\c1c[nH]c2ccccc12  2.71%
36. O=c1[nH]c(=S)c2ncn(-c3ccccc3)c2[nH]1  1.95%
37. CC(C)N(C(=O)c1cccc([N+](=O)[O-])c1)C(C)C  0.52%
38. O=C(NC(=S)Nc1cccc(O)c1)c1ccco1  -1.93%
